Results filed as inconclusive are left out. Entries that show only a call come without a potency. Activity calls are given as the source filed them. The call rests on the fitted dose curve; in most records, active means well fitted curve in the direction sought with a large enough effect; inconclusive means small, poorly fitted or top-dose-only effect, or another doubt; inactive means no such curve, though single readings can be large; an effect the other way counts as inactive or inconclusive.

Test system in the first experiment: not listed separately
Kind of experiment: qHTS of Trypanosoma Brucei Inhibitors: LOPAC Validation (AID 624147). The conditions noted are these: purified enzyme assay, luminescence, 45 min; series mostly up to 57.5 µM. An outline of the steps:
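TbPYK + substrate in 50 mM TEA pH 7.2, 100 mM KCl, 10 mM MgCl2, 0.05% BSA, 0.01% Tween-20; cpd pinned; ADP 130 uM final; 45 min RT; Kinase-Glo Plus 10 min; luminescence endpoint.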
`CN1CCc2cc(O)c(O)cc2C(c2ccccc2)C1` (stereo not given): the Potency entry was “inactive”.

Consider `CCCCCCCC/C=C\CCCCCCCC(=O)NCCO`, for which the Potency entry is “inactive”.

Consider `CNc1ncnc2c1ncn2[C@@H]1O[C@H](CO)[C@@H](O)[C@H]1O`, for which the Potency entry is “inactive”.

Take `NC[C@@H]1O[C@H](C23CC4CC(CC(C4)C2)C3)Cc2c1ccc(O)c2O`: the Potency result was “inactive”.

As for `C=C[C@H]1CN2CC[C@@H]1C[C@@H]2[C@@H](O)c1ccnc2ccc(OC)cc12`, the Potency result was “inactive”.

With `OC[C@H]1O[C@@H](n2cnc3c(Nc4ccccc4)ncnc32)[C@H](O)[C@@H]1O`, the Potency entry was “inactive”.

Turning to `CC(=O)/C=C1\C(=O)N(C)c2ccccc21`, the Potency result is “inactive”.

Take `CCCN(CC1CC1)c1nc(C)nc(Nc2c(Cl)cc(Cl)cc2Cl)c1Cl`: the Potency result was “inactive”.

Take `O=C1NC(=O)/C(=C/c2ccc(-c3ccc(F)cc3O)o2)S1`: the Potency entry was “inactive”.

Regarding `N#C/C(=C\c1ccc(O)c(O)c1)C(=O)NCCCc1ccccc1`, the Potency result is “inactive”.

With `CN1C2CC(OC(=O)[C@H](CO)c3ccccc3)CC1C1OC12` (stereo not given in full), the Potency result was “inactive”.

For `S=C(S)OC1CC2CC1C1CCCC21` (stereo not given), the Potency entry is “inactive”.

With `CSc1nc(N)c2ncn([C@@H]3O[C@H](COP(=O)(O)OP(=O)(O)OP(=O)(O)O)[C@@H](O)[C@H]3O)c2n1`, the Potency result was “inactive”.

With `C[N+]1(C)CCC(OC(=O)C(c2ccccc2)c2ccccc2)CC1`, the Potency entry was “inactive”.

With `Oc1ccc(C2CNCc3sccc32)cc1O` (stereo not given), the Potency entry was “inactive”.

For `CCNC(=O)[C@H]1O[C@@H](n2cnc3c(N)nc(NCCc4ccc(CCC(=O)O)cc4)nc32)[C@H](O)[C@@H]1O`, the Potency entry is “inactive”.

Regarding `COc1ccccc1N1CCN(CCN(C(=O)c2ccc(I)cc2)c2ccccn2)CC1`, the Potency entry was “inactive”.

In the case of `CCOC(=O)N1CCN(/[N+]([O-])=N/Oc2ccc([N+](=O)[O-])cc2[N+](=O)[O-])CC1`, the Potency result was “inactive”.

In the case of `Clc1ccc(N2CCN(Cc3c[nH]c4ncccc34)CC2)cc1`, the Potency entry is “inactive”.

Take `N#C/C(=C\c1ccc(-c2cc(Cl)ccc2Cl)o1)C(=O)Nc1cccc2ncccc12`: the Potency result is “inactive”.

As for `C[N+]1(C)C2CC(OC(=O)[C@H](CO)c3ccccc3)CC1C1OC12` (stereo not given in full), the Potency result is “inactive”.

`COc1cccc(C(=O)NCCN2CCN(c3ccc(Cl)cc3)CC2)c1`: the Potency result is “inactive”.

Consider `NC(=S)c1ccc[n+]([C@@H]2O[C@@H](COP(=O)([O-])OP(=O)(O)OC[C@H]3O[C@@H](n4cnc5c(N)ncnc54)[C@H](OP(=O)(O)O)[C@@H]3O)C(O)C2O)c1` (stereo not given in full), for which the Potency entry was “inactive”.

As to `NC(=S)NCCC[C@H](N)C(=O)O`, the Potency entry was “inactive”.

Turning to `CC(C)NC[C@@H](O)c1ccc(O)c(O)c1`, the Potency result was “inactive”.

For the molecule `CC(C)ON([C@@H](C(=O)NO)C(C)C)S(=O)(=O)c1ccc(-c2ccccc2)cc1`, the Potency result is “inactive”.

Regarding `Nc1ncnc2c1ncn2[C@@H]1O[C@H](COP(=O)(O)CP(=O)(O)OP(=O)(O)O)[C@@H](O)[C@H]1O`, the Potency entry is “inactive”.

Take `COc1ccc(NC(=O)/C=C/c2ccc(Cl)cc2)cc1`: the Potency result was “inactive”.

For the molecule `Nc1ncnc2c1c(I)cn2[C@@H]1C[C@H](N)[C@@H](O)[C@H]1O`, the Potency entry is “inactive”.

As for `CCc1c(C(=O)NCCc2ccc(N3CCCCC3)cc2)[nH]c2ccc(Cl)cc12`, the Potency entry is “inactive”.

Turning to `NC(=O)C1=CN(C2OC(COP(=O)(O)OP(=O)(O)OC[C@H]3O[C@@H](n4cnc5c(N)ncnc54)[C@H](OP(=O)(O)O)[C@@H]3O)C(O)C2O)C=CC1` (stereo not given in full), the Potency entry was “inactive”.

Consider `O=C1/C(=C/c2ccsc2)CC/C1=C\c1cccs1`, for which the Potency result was “inactive”.

The target in another experiment is Glucagon-like peptide 1 receptor (Homo sapiens) (UniProt P43220). Kind of experiment: qHTS of GLP-1 Receptor Agonists: LOPAC Validation (AID 624148).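 Further: luminescence from a luciferase reporter switched on by cAMP; higher luminescence signal means agonism.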 The conditions noted are these: GLP-1R agonist cell assay; series mostly up to 46.1 µM. The method, boiled down: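 Agonism scored as increased luciferase luminescence driven by cAMP in HEK293 clones carrying GLP-1R. Cells settled 12 hours, received compound for 4-6 hr at 37 deg C, 5% CO2, and were read after 12 min detection reagent at RT.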
Sequence of Glucagon-like peptide 1 receptor (Homo sapiens) (P43220 whole entry, looked up): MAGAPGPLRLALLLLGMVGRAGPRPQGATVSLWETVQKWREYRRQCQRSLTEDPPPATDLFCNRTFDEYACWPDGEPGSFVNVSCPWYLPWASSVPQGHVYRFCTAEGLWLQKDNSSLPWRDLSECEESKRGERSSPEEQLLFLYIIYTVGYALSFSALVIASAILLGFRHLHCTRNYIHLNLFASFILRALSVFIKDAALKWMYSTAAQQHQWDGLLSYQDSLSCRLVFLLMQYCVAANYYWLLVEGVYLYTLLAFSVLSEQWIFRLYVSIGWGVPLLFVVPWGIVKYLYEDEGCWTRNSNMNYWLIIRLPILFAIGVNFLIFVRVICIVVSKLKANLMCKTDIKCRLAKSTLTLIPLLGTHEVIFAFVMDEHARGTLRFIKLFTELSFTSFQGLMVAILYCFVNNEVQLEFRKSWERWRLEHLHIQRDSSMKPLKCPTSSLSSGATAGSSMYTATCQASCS
Background: Quantitative high-throughput screening tests each substance at several concentrations.
On to `CN1CCc2cc(O)c(O)cc2C(c2ccccc2)C1` (stereo not given), for which the molecule was called inactive.

For the molecule `CCCCCCCC/C=C\CCCCCCCC(=O)NCCO`, the outcome was inactive.

Turning to `Oc1cc2c(cc1O)CN(C(=S)NCCc1ccc(Cl)cc1)CCC2`, the molecule was classed as inactive.

`CNc1ncnc2c1ncn2[C@@H]1O[C@H](CO)[C@@H](O)[C@H]1O`: the molecule was called inactive.

Consider `NC[C@@H]1O[C@H](C23CC4CC(CC(C4)C2)C3)Cc2c1ccc(O)c2O`, for which the call was inactive.

On to `OC[C@H]1O[C@@H](n2cnc3c(Nc4ccccc4)ncnc32)[C@H](O)[C@@H]1O`, for which the molecule was classed as inactive.

`CC(=O)/C=C1\C(=O)N(C)c2ccccc21`: the molecule was called inactive.

Regarding `CCCN(CC1CC1)c1nc(C)nc(Nc2c(Cl)cc(Cl)cc2Cl)c1Cl`, the call was inactive.

Take `O=C1NC(=O)/C(=C/c2ccc(-c3ccc(F)cc3O)o2)S1`: the molecule was classed as inactive.

As to `CC(C)NCC(O)COc1cccc2ccccc12` (stereo not given), the call was inactive.

Take `N#C/C(=C\c1ccc(O)c(O)c1)C(=O)NCCCc1ccccc1`: the call was inactive.

As to `CN1C2CC(OC(=O)[C@H](CO)c3ccccc3)CC1C1OC12` (stereo not given in full), the molecule was called inactive.

Take `S=C(S)OC1CC2CC1C1CCCC21` (stereo not given): the call was inactive.

Turning to `CSc1nc(N)c2ncn([C@@H]3O[C@H](COP(=O)(O)OP(=O)(O)OP(=O)(O)O)[C@@H](O)[C@H]3O)c2n1`, the molecule was classed as inactive.

As to `C[N+]1(C)CCC(OC(=O)C(c2ccccc2)c2ccccc2)CC1`, the molecule was classed as inactive.

In the case of `CC(C)(C)c1ccc(S(=O)(=O)/C=C/C#N)cc1`, the molecule was called inactive.

As to `Oc1ccc(C2CNCc3sccc32)cc1O` (stereo not given), the result was inactive.

Turning to `CCNC(=O)[C@H]1O[C@@H](n2cnc3c(N)nc(NCCc4ccc(CCC(=O)O)cc4)nc32)[C@H](O)[C@@H]1O`, the molecule was called inactive.

As for `COc1ccccc1N1CCN(CCN(C(=O)c2ccc(I)cc2)c2ccccn2)CC1`, the call was inactive.

In the case of `CCOC(=O)N1CCN(/[N+]([O-])=N/Oc2ccc([N+](=O)[O-])cc2[N+](=O)[O-])CC1`, the result was inactive.

As to `Clc1ccc(N2CCN(Cc3c[nH]c4ncccc34)CC2)cc1`, the molecule was called inactive.

Regarding `N#C/C(=C\c1ccc(-c2cc(Cl)ccc2Cl)o1)C(=O)Nc1cccc2ncccc12`, the outcome was inactive.

On to `C[N+]1(C)C2CC(OC(=O)[C@H](CO)c3ccccc3)CC1C1OC12` (stereo not given in full), for which the molecule was called inactive.

For `NC(=S)c1ccc[n+]([C@@H]2O[C@@H](COP(=O)([O-])OP(=O)(O)OC[C@H]3O[C@@H](n4cnc5c(N)ncnc54)[C@H](OP(=O)(O)O)[C@@H]3O)C(O)C2O)c1` (stereo not given in full), the result was inactive.

On to `NC(=S)NCCC[C@H](N)C(=O)O`, for which the result was inactive.

For the molecule `CC(C)ON([C@@H](C(=O)NO)C(C)C)S(=O)(=O)c1ccc(-c2ccccc2)cc1`, the result was inactive.

Consider `Nc1ncnc2c1ncn2[C@@H]1O[C@H](COP(=O)(O)CP(=O)(O)OP(=O)(O)O)[C@@H](O)[C@H]1O`, for which the molecule was called inactive.

On to `COc1ccc(NC(=O)/C=C/c2ccc(Cl)cc2)cc1`, for which the molecule was called inactive.

For `Nc1ncnc2c1c(I)cn2[C@@H]1C[C@H](N)[C@@H](O)[C@H]1O`, the result was inactive.

Turning to `N.N.N.N.N.N.N.N.N.N.N.N.N.N.O.O.[Ru+4].[Ru+5].[Ru+5]`, the call was inactive.

Take `CCc1c(C(=O)NCCc2ccc(N3CCCCC3)cc2)[nH]c2ccc(Cl)cc12`: the molecule was classed as inactive.

As for `NC(=O)C1=CN(C2OC(COP(=O)(O)OP(=O)(O)OC[C@H]3O[C@@H](n4cnc5c(N)ncnc54)[C@H](OP(=O)(O)O)[C@@H]3O)C(O)C2O)C=CC1` (stereo not given in full), the outcome was inactive.

In the case of `O=C1/C(=C/c2ccsc2)CC/C1=C\c1cccs1`, the outcome was inactive.

The values are drawn from PubChem BioAssay (NCATS).
